Experimental data reported in the supplement of paper PMC10849652.
The full data set covers some 8,800 targets. This sample favours those with a hit. About 0.5% of all pairs of compound and target were hits.

Assays:
Test in all cases: log2 fold change, soluble protein after heating vs DMSO (PISA); higher = thermal stabilisation; K562 lysate, 10 uM; active = over 0.2 and 3.5 SD of the protein, either way, in both replicates (recomputed)
lapatinib = compound: CS(=O)(=O)CCNCc1ccc(-c2ccc3ncnc(Nc4ccc(OCc5cccc(F)c5)c(Cl)c4)c3c2)o1 [lapatinib]
Summary of the method: (§1)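 K562 pellets were dounce-homogenised in PBS pH 7.4 containing 1 mM MgCl2, and the crude extract, at 1 mg/mL protein, was exposed to 10 μM compound for 30 min. Aliquots were heated for 3 min across 48°C-58°C, pooled, brought to 0.5% NP-40 at 4°C and spun at 21,000xg for 90 min, with the supernatant taken as soluble protein. TMTpro 16plex LC-MS/MS with equalised channel sums quantified that protein. Values are log-two fold changes in thermal stability relative to solvent controls, taken from duplicates.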

pictilisib = compound: CS(=O)(=O)N1CCN(Cc2cc3nc(-c4cccc5[nH]ncc45)nc(N4CCOCC4)c3s2)CC1 [pictilisib]
Summary of the method: as §1

crizotinib = compound: C[C@@H](Oc1cc(-c2cnn(C3CCNCC3)c2)cnc1N)c1c(Cl)ccc(F)c1Cl [crizotinib]
Summary of the method: as §1

[1] = compound: C[C@H](C1=CC=C(C=C1)C(=O)NC2=C3C=CNC3=NC=C2)N
Summary of the method: as §1

duvelisib = compound: C[C@H](Nc1ncnc2nc[nH]c12)c1cc2cccc(Cl)c2c(=O)n1-c1ccccc1 [duvelisib]
Summary of the method: as §1

gandotinib = compound: Cc1cc(Nc2cc(CN3CCOCC3)c3nc(C)c(Cc4ccc(Cl)cc4F)n3n2)n[nH]1 [gandotinib]
Summary of the method: as §1

tozasertib = compound: Cc1cc(Nc2cc(N3CCN(C)CC3)nc(Sc3ccc(NC(=O)C4CC4)cc3)n2)n[nH]1 [tozasertib]
Summary of the method: as §1

doramapimod = compound: Cc1ccc(-n2nc(C(C)(C)C)cc2NC(=O)Nc2ccc(OCCN3CCOCC3)c3ccccc23)cc1 [doramapimod]
Summary of the method: as §1

bafetinib = compound: Cc1ccc(NC(=O)c2ccc(CN3CC[C@H](N(C)C)C3)c(C(F)(F)F)c2)cc1Nc1nccc(-c2cncnc2)n1 [bafetinib]
Summary of the method: as §1

[2] = compound: Cc1cccc(CC(=O)N2CCc3c2ccc(-c2cn(C)c4ncnc(N)c24)c3F)n1
Summary of the method: as §1

nilotinib = compound: Cc1cn(-c2cc(NC(=O)c3ccc(C)c(Nc4nccc(-c5cccnc5)n4)c3)cc(C(F)(F)F)c2)cn1 [nilotinib]
Summary of the method: as §1

[3] = compound: Cc1nc(Nc2n[nH]c3c2CN(C(=O)N[C@H](CN(C)C)c2ccccc2)C3(C)C)c2sccc2n1
Summary of the method: as §1

dasatinib = compound: Cc1nc(Nc2ncc(C(=O)Nc3c(C)cccc3Cl)s2)cc(N2CCN(CCO)CC2)n1 [dasatinib]
Summary of the method: as §1

[4] = compound: Cc1ncc(-c2ccnc(Nc3ccc(S(C)(=O)=O)cc3)n2)n1C(C)C
Summary of the method: as §1

[5] = compound: Cn1cc(-c2ccc3c(c2)CCN3C(=O)Cc2cccc(C(F)(F)F)c2)c2c(N)ncnc21
Summary of the method: as §1

quisinostat = compound: Cn1cc(CNCC2CCN(c3ncc(C(=O)NO)cn3)CC2)c2ccccc21 [quisinostat]
Summary of the method: as §1

tipifarnib = compound: Cn1cncc1[C@@](N)(c1ccc(Cl)cc1)c1ccc2c(c1)c(-c1cccc(Cl)c1)cc(=O)n2C [tipifarnib]
Summary of the method: as §1

[6] = compound: NC(=O)Nc1cc(-c2cccc(F)c2)sc1C(=O)N[C@H]1CCCNC1
Summary of the method: as §1

[7] = compound: NC(=O)c1cnc(N[C@@H]2CCCC[C@@H]2N)nc1Nc1cccc(-n2nccn2)c1
Summary of the method: as §1

[8] = compound: NC1(c2ccc(-c3nc4ccn5c(=O)[nH]nc5c4cc3-c3ccccc3)cc2)CCC1
Summary of the method: as §1

Measured: log2 fold change

RBM5 (UniProt P52756)
Chain of UniProt P52756 (P52756 whole entry, looked up): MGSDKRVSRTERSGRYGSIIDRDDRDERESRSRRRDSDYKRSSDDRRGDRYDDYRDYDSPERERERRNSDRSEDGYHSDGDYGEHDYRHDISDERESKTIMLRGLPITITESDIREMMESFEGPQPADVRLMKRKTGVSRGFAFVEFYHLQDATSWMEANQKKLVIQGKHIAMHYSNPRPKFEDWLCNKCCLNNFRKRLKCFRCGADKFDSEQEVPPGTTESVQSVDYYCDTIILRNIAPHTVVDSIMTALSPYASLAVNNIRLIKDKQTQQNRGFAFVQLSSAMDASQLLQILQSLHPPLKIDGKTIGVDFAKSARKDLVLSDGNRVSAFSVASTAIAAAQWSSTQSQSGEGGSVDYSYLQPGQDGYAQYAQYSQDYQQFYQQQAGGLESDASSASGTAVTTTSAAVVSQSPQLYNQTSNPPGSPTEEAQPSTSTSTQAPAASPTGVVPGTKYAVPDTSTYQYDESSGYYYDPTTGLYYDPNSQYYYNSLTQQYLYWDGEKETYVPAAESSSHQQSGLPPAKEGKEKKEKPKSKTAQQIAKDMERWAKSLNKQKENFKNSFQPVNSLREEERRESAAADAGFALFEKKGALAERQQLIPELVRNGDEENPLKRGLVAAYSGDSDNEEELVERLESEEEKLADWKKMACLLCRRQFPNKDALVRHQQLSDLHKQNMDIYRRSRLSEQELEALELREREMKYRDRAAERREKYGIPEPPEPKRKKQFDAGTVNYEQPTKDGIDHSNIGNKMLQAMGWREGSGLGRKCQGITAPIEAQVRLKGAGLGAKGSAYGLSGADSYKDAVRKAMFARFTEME
inactive: lapatinib 0.029 | pictilisib -0.013 | crizotinib 0.005 | [1] -0.268 | duvelisib -0.058 | gandotinib -0.015 | tozasertib 0 | doramapimod 0.058 | bafetinib -0.051 | [2] 0.089 | nilotinib 0.146 | [3] -0.085 | dasatinib 0.073 | [4] 0.028 | [5] -0.003 | quisinostat 0.027 | tipifarnib -0.015 | [6] 0.009 | [7] 0.114 | [8] 0.185

RAB27A (UniProt P51159)
Chain of UniProt P51159 (P51159 whole entry, looked up): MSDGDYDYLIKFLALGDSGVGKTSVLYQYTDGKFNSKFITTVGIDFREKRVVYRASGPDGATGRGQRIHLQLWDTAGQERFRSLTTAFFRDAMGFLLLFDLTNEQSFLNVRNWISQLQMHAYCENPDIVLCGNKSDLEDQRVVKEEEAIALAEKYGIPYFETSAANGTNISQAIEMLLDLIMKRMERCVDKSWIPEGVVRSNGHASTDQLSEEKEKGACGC
active: [1] 0.563
inactive: lapatinib 0.013 | pictilisib -0.008 | crizotinib 0.026 | duvelisib -0.009 | gandotinib -0.081 | tozasertib 0.024 | doramapimod -0.034 | bafetinib 0.038 | [2] -0.054 | nilotinib -0.018 | [3] 0.02 | dasatinib 0.022 | [4] -0.059 | [5] 0.003 | quisinostat 0.037 | tipifarnib 0.038 | [6] -0.024 | [7] 0.014 | [8] 0.021

RDX (UniProt P35241)
inactive: lapatinib -0.018 | pictilisib 0.02 | crizotinib 0.063 | duvelisib 0.005 | gandotinib -0.093 | tozasertib -0.005 | doramapimod -0.045 | bafetinib 0.077 | [2] -0.136 | nilotinib -0.003 | [3] -0.006 | dasatinib 0.037 | [4] 0.048 | [5] -0.008 | quisinostat 0.047 | tipifarnib 0.013 | [6] -0.007 | [7] 0.002 | [8] 0.006
active: [1] 0.546

RBBP8 isoform 2 (UniProt Q99708)
Chain of UniProt Q99708 (Q99708 whole entry, looked up): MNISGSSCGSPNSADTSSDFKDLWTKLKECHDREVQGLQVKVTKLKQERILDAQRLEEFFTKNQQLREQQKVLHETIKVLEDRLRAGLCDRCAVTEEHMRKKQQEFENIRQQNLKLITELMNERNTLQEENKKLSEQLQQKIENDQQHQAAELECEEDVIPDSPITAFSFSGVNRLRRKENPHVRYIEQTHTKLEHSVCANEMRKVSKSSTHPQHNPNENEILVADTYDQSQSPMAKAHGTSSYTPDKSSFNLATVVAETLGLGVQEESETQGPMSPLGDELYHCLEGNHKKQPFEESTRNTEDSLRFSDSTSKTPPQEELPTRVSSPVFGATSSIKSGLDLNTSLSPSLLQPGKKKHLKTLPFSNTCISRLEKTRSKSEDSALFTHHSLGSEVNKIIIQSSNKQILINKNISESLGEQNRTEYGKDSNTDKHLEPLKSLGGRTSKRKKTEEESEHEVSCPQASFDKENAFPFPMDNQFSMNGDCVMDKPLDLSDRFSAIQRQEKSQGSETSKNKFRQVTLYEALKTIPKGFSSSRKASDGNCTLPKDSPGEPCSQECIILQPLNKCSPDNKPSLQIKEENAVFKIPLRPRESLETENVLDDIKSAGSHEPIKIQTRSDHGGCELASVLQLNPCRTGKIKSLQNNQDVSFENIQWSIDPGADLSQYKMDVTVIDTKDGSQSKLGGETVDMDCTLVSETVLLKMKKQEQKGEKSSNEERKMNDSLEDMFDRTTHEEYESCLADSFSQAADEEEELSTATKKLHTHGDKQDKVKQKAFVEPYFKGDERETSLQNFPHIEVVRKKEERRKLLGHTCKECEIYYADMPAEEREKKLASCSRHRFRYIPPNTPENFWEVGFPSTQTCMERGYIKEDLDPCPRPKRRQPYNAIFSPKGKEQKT
inactive: lapatinib -0.042 | pictilisib 0.069 | crizotinib -0.085 | [1] 0.065 | duvelisib 0.032 | gandotinib -0.013 | tozasertib 0.177 | doramapimod 0.024 | bafetinib -0.079 | [2] 0.007 | nilotinib -0.07 | [3] -0.003 | dasatinib 0.063 | [4] 0.081 | [5] 0.031 | quisinostat 0.074 | tipifarnib 0.022 | [6] 0.033 | [7] 0.035 | [8] -0.026

RPS26P11 (UniProt Q5JNZ5)
inactive: lapatinib 0.024 | pictilisib -0.008 | crizotinib -0.085 | duvelisib 0.076 | gandotinib 0.147 | tozasertib -0.055 | doramapimod 0.021 | bafetinib -0.072 | nilotinib 0.026 | [3] 0.027 | dasatinib -0.017 | [4] 0.044 | [5] 0.02 | quisinostat -0.151 | tipifarnib 0.004 | [6] -0.036 | [7] 0 | [8] -0.004
active: [1] -0.484 | [2] 0.24

RBM23 isoform 2 (UniProt Q86U06)
Chain of UniProt Q86U06 (Q86U06 whole entry, looked up): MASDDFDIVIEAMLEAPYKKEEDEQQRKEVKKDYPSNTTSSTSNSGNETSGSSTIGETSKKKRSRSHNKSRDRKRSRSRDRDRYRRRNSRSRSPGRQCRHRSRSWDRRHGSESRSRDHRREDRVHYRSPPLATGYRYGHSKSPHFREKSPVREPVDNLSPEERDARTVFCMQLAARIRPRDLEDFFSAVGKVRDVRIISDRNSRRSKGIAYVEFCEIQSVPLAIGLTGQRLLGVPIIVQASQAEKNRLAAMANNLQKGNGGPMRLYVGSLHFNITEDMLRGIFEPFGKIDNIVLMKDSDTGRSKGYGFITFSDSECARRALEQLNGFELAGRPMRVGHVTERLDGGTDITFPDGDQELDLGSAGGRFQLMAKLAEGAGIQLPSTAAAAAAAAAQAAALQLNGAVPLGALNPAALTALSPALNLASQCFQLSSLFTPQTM
active: doramapimod 0.489
inactive: lapatinib 0.056 | pictilisib -0.053 | crizotinib -0.076 | [1] 0.044 | duvelisib -0.008 | gandotinib 0.272 | tozasertib 0.053 | bafetinib -0.114 | [2] 0.083 | nilotinib 0.172 | [3] 0.021 | dasatinib -0.004 | [4] -0.065 | [5] -0.061 | quisinostat -0.047 | tipifarnib -0.168 | [6] -0.024 | [7] -0.056 | [8] 0.021

RNF168 (UniProt Q8IYW5)
inactive: lapatinib -0.034 | pictilisib 0.063 | crizotinib 0.027 | [1] -0.015 | duvelisib 0.037 | gandotinib 0.002 | tozasertib -0.088 | doramapimod -0.008 | bafetinib -0.212 | [2] -0.036 | nilotinib 0.144 | [3] 0.085 | dasatinib 0.064 | [4] -0.186 | [5] 0.006 | quisinostat -0.019 | tipifarnib 0.016 | [6] -0.009 | [7] -0.02 | [8] 0.018

SEC13 isoform 3 (UniProt P55735)
Chain of UniProt P55735 (P55735 whole entry, looked up): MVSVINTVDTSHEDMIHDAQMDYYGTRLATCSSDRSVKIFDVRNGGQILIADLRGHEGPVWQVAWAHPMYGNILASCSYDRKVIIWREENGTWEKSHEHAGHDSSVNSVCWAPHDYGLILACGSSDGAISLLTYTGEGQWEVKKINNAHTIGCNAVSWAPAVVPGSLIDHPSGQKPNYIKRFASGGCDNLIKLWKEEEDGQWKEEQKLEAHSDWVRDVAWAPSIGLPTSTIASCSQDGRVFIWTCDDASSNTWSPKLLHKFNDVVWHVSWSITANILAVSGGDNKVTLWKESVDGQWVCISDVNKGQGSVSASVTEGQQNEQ
active: [1] 0.417
inactive: lapatinib 0 | pictilisib 0.023 | crizotinib 0.058 | duvelisib 0.02 | gandotinib -0.076 | tozasertib 0.01 | doramapimod -0.031 | bafetinib -0.016 | [2] -0.068 | nilotinib -0.02 | [3] 0.038 | dasatinib -0.01 | [4] 0.031 | [5] 0.02 | quisinostat 0.079 | tipifarnib -0.014 | [6] 0.006 | [7] 0.006 | [8] -0.006

RPL28 (UniProt P46779)
inactive: lapatinib 0.01 | pictilisib 0.047 | crizotinib 0.043 | [1] 0.234 | duvelisib 0.018 | gandotinib -0.098 | tozasertib -0.018 | doramapimod -0.046 | bafetinib 0.056 | [2] -0.059 | nilotinib -0.018 | [3] -0.011 | dasatinib 0.009 | [4] -0.015 | [5] -0.005 | quisinostat 0.08 | tipifarnib 0.002 | [6] -0.028 | [7] -0.011 | [8] -0.023

RTN4IP1 (UniProt Q8WWV3)
active: [3] -0.34
inactive: lapatinib -0.02 | pictilisib 0.017 | crizotinib -0.021 | [1] 0.056 | duvelisib 0.072 | gandotinib -0.057 | tozasertib 0.009 | doramapimod -0.016 | bafetinib 0.059 | [2] -0.048 | nilotinib -0.056 | dasatinib -0.046 | [4] -0.259 | [5] 0.028 | quisinostat -0.033 | tipifarnib 0.245 | [6] -0.055 | [7] -0.012 | [8] 0.148

SEC62 (UniProt Q99442)
Chain of UniProt Q99442 (Q99442 whole entry, looked up): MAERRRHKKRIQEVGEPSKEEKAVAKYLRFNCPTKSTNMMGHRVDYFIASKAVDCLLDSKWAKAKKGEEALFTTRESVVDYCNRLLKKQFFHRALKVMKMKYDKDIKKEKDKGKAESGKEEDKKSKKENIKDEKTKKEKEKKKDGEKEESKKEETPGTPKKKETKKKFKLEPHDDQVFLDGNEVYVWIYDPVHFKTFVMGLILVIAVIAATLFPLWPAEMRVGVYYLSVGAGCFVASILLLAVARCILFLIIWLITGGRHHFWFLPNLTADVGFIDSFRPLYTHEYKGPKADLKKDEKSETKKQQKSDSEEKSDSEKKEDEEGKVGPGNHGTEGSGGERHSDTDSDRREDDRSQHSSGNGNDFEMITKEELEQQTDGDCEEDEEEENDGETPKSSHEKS
inactive: lapatinib 0.028 | pictilisib -0.029 | crizotinib 0.011 | [1] 0.231 | duvelisib 0 | gandotinib -0.07 | tozasertib -0.024 | doramapimod 0.002 | bafetinib 0.029 | [2] -0.072 | nilotinib 0.013 | [3] -0.032 | dasatinib 0.01 | [4] -0.038 | [5] -0.011 | quisinostat 0.083 | tipifarnib -0.055 | [6] -0.045 | [7] -0.007 | [8] -0.01

RBBP7 isoform 2 (UniProt Q16576)
Chain of UniProt Q16576 (Q16576 whole entry, looked up): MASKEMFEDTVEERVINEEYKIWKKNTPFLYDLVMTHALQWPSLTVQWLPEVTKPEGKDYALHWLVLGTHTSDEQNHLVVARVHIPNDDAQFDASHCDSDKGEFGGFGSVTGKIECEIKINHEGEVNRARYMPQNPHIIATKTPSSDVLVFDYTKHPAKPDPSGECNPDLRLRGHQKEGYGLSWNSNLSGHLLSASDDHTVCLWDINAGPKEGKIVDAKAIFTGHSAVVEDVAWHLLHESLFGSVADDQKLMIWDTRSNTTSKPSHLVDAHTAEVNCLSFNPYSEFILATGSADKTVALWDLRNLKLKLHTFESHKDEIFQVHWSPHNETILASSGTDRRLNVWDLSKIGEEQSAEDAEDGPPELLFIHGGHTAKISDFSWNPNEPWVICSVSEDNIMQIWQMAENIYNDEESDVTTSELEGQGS
inactive: lapatinib 0.002 | pictilisib 0.027 | crizotinib 0.008 | [1] -0.213 | duvelisib 0.025 | gandotinib 0.019 | tozasertib 0.017 | doramapimod 0.035 | bafetinib 0.018 | [2] -0.011 | nilotinib 0.013 | [3] -0.019 | dasatinib -0.005 | [4] -0.035 | [5] 0.016 | quisinostat -0.051 | tipifarnib 0.047 | [6] 0.01 | [7] -0.025 | [8] 0.035

SCAF1 (UniProt Q9H7N4)
inactive: lapatinib -0.06 | pictilisib -0.107 | crizotinib -0.011 | [1] 0.017 | duvelisib -0.337 | gandotinib -0.074 | tozasertib -0.023 | doramapimod 0.052 | bafetinib -0.27 | [2] -0.096 | nilotinib -0.053 | [3] 0.115 | dasatinib -0.018 | [4] -0.13 | [5] -0.042 | quisinostat -0.019 | tipifarnib -0.06 | [6] -0.028 | [7] -0.014 | [8] 0.1

RAD50 isoform 2 (UniProt Q92878)
Chain of UniProt Q92878 (Q92878 whole entry, looked up): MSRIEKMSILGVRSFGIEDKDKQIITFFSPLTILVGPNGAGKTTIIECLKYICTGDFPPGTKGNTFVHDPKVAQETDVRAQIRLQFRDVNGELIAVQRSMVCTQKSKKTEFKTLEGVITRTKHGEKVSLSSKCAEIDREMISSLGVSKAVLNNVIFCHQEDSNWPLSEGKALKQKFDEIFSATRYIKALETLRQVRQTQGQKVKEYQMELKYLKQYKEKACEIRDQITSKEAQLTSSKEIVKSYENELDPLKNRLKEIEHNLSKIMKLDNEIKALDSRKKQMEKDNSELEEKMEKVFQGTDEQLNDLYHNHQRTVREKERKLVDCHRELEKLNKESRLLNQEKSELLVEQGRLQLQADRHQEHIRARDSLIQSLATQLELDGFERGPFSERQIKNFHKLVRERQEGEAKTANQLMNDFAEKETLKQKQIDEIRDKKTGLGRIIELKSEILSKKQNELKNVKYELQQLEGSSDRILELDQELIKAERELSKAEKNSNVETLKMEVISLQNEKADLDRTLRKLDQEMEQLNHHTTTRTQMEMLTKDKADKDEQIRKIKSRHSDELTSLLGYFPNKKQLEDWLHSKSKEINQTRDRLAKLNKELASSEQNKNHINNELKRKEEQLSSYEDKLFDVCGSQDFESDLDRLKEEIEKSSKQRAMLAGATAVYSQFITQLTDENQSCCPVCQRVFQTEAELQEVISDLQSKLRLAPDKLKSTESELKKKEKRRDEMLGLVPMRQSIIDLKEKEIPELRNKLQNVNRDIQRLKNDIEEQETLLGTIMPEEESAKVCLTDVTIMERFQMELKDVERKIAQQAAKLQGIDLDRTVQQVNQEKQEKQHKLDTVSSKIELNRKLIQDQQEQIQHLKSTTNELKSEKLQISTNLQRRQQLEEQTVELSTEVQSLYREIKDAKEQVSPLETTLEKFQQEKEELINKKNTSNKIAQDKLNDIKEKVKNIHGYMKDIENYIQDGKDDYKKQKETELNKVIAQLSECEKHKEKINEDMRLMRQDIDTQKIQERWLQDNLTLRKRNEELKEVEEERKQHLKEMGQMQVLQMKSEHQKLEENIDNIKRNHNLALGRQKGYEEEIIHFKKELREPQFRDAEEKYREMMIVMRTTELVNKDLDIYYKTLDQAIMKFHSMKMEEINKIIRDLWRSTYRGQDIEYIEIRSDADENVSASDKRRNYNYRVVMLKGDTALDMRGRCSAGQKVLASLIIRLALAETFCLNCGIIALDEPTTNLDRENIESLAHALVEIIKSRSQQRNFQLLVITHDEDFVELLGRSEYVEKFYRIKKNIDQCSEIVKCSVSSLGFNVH
inactive: lapatinib -0.012 | pictilisib -0.001 | crizotinib -0.025 | [1] 0.007 | duvelisib -0.019 | gandotinib -0.07 | tozasertib 0.011 | doramapimod -0.003 | bafetinib -0.004 | [2] 0.006 | nilotinib -0.004 | [3] 0.016 | dasatinib -0.042 | [4] -0.003 | [5] 0.026 | quisinostat -0.031 | tipifarnib -0.02 | [6] 0.016 | [7] 0.005 | [8] 0.001

SESN2 (UniProt P58004)
inactive: lapatinib -0.085 | pictilisib -0.047 | crizotinib -0.042 | [1] 0.041 | duvelisib 0.047 | gandotinib 0.038 | tozasertib -0.006 | doramapimod -0.031 | bafetinib -0.15 | [2] 0.003 | nilotinib 0.019 | [3] 0.027 | dasatinib -0.023 | [4] 0.021 | [5] 0.028 | quisinostat -0.051 | tipifarnib 0.007 | [6] 0.092 | [7] 0.034 | [8] -0.057

RSU1 (UniProt Q15404)
inactive: lapatinib 0.001 | pictilisib 0.045 | crizotinib 0.07 | duvelisib 0.007 | gandotinib -0.116 | tozasertib 0.015 | doramapimod -0.045 | bafetinib 0.039 | [2] -0.135 | nilotinib 0.011 | [3] -0.011 | dasatinib 0.007 | [4] -0.028 | [5] 0.001 | quisinostat 0.112 | tipifarnib 0.016 | [6] -0.002 | [7] 0.007 | [8] 0.002
active: [1] 0.329
